# Test results reported in PubChem BioAssay (NCATS).
# Values joined by “and” are separate entries in the source; they are usually repeats but may differ in a detail not shown here. Equal entries are not always repeated. Results filed as inconclusive are left out. Where a call stands in place of a potency, no number is given. Some compounds were tested as several samples or in several runs, with calls that do not always agree. Active and inactive are the calls of the source. Unless noted, calls follow the shape of the dose curve; as a rule, active = well fitted curve in the direction sought with a large enough effect; inconclusive = small, poorly fitted or top-dose-only effect, or another doubt; inactive = no such curve, though single readings can be large; an effect the other way counts as inactive or inconclusive.
# Experiments:
# [1] = Primary qHTS for inhibitors of nuclear receptor binding SET domain protein 2 (NSD2) in an isogenic RCH-ACV NSD2 p.E1099K mutant (9B) (AID 1645876); also: nearly all actives have a fitted effect of over 70% in size; also: potency is read from the fitted curve at half-maximal effect
# [2] = Primary qHTS for inhibitors of nuclear receptor binding SET domain protein 2 (NSD2) in an RCH-ACV wild type WT cells (2C) (AID 1645877); also: nearly all actives have a fitted effect of over 70% in size; also: potency is read from the fitted curve at half-maximal effect
# [3] = target: Rap guanine nucleotide exchange factor 3 (Homo sapiens) (UniProt O95398); assay: Confirmatory qHTS for antagonist of cAMP-regulated guanine nucleotide exchange factor 3 (EPAC1) (AID 1645880); also: nearly all actives have a fitted effect of over 55% in size
# Outline: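 Released BODIPY-GDP fluoresces less than Rap1-bound BODIPY-GDP; the signal is followed at 480/540 nm at 5-min intervals over 30 min, after 5 min at room temperature. Reactions contain 100 nM EPAC1, 250 nM RAP1B-BODIPY-GDP and 50 uM GDP; results are normalized to ATA and DMSO.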
# [4] = target: Rap guanine nucleotide exchange factor 3 (Homo sapiens) (UniProt O95398); assay: Confirmatory qHTS for agonist of cAMP-regulated guanine nucleotide exchange factor 3 (EPAC1) (AID 1645881);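 also: EPAC1 catalysed release of BODIPY-GDP from Rap1B seen as fluorescence loss; nearly all actives have a fitted effect of over 75% in size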
# [5] = target: Rap guanine nucleotide exchange factor 4 (Homo sapiens) (UniProt Q8WZA2); assay: Confirmatory qHTS for agonist of cAMP-regulated guanine nucleotide exchange factor 4 (EPAC2) (AID 1645884);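 also: nucleotide exchange releases bodipy-GDP from Rap1 and this lowers its fluorescence; nearly all actives have a fitted effect of over 65% in size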
# [6] = target: Rap guanine nucleotide exchange factor 4 (Homo sapiens) (UniProt Q8WZA2); assay: Confirmatory qHTS for antagonist of cAMP-regulated guanine nucleotide exchange factor 4 (EPAC2) (AID 1645885); also: nearly all actives have a fitted effect of over 25% in size
# [7] = target: Catechol O-methyltransferase (Homo sapiens) (UniProt P21964); assay: Confirmatory Screen for Target Class Profiling of Small Molecule Inhibitors of Methyltransferases (AID 1745852; calls by dose curve; also: potency is read from the fitted curve at half-maximal effect); details: MTase-Glo luminescence, SAH detection, recombinant enzyme; measured here: COMT max response; stronger effect = lower value
# [8] = target: Guanidinoacetate N-methyltransferase (Homo sapiens) (UniProt Q14353); assay: as above; details: MTase-Glo luminescence, SAH detection, recombinant enzyme; activity change, negative = inhibition: at 57.3 µM (top of the series)
# [9] = target: Nicotinamide N-methyltransferase (Homo sapiens) (UniProt P40261); assay: as above; details: MTase-Glo luminescence, SAH detection, recombinant enzyme; measured here: NNMT max response; stronger effect = lower value
# [10] = target: Phenylethanolamine N-methyltransferase (Homo sapiens) (UniProt P11086); assay: as above; details: MTase-Glo luminescence, SAH detection, recombinant enzyme; measured here: PNMT max response; stronger effect = lower value
# Phenylethanolamine N-methyltransferase (Homo sapiens), sequence (P11086 whole entry, looked up): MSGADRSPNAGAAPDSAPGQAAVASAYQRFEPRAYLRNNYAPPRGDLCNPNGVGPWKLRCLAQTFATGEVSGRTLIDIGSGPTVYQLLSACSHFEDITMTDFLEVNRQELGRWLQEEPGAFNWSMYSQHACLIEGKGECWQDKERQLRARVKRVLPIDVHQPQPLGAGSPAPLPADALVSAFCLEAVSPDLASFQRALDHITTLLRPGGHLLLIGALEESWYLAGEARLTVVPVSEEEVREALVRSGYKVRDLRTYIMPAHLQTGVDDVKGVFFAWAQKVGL
# Rap guanine nucleotide exchange factor 4 (Homo sapiens), sequence (Q8WZA2 whole entry, looked up): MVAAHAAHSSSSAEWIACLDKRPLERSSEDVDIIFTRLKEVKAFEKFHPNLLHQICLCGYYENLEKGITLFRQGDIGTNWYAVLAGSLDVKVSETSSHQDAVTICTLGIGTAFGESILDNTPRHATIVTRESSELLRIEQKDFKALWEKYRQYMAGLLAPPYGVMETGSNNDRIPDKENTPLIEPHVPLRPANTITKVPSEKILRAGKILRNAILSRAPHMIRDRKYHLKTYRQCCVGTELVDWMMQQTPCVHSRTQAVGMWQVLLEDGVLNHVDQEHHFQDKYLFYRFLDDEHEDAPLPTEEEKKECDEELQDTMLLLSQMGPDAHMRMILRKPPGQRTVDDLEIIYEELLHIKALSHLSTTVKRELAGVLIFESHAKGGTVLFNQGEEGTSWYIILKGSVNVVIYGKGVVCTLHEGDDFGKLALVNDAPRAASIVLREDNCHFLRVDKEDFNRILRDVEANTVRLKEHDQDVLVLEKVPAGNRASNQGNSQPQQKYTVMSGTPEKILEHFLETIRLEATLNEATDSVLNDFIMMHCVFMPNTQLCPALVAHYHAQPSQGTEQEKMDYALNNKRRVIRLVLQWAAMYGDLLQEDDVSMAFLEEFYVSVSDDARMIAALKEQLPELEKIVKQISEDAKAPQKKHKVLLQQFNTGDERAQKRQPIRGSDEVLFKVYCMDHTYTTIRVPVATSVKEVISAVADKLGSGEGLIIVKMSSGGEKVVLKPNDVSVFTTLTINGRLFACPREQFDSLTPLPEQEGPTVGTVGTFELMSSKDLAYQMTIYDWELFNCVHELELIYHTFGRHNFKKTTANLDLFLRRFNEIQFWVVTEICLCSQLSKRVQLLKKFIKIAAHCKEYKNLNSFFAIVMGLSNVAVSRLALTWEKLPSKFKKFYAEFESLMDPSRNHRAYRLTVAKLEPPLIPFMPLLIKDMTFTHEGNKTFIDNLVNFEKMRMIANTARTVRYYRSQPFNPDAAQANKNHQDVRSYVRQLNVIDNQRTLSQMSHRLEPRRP
# Catechol O-methyltransferase (Homo sapiens), sequence (P21964 whole entry, looked up): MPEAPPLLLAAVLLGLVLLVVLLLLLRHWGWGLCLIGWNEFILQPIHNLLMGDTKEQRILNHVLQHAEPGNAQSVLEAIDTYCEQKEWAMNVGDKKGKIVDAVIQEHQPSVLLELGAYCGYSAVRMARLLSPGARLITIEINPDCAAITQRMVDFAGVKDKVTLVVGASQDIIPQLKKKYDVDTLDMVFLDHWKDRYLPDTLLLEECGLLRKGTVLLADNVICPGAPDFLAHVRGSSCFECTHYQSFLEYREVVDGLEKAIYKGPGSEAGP
# Rap guanine nucleotide exchange factor 3 (Homo sapiens), sequence (O95398 whole entry, looked up): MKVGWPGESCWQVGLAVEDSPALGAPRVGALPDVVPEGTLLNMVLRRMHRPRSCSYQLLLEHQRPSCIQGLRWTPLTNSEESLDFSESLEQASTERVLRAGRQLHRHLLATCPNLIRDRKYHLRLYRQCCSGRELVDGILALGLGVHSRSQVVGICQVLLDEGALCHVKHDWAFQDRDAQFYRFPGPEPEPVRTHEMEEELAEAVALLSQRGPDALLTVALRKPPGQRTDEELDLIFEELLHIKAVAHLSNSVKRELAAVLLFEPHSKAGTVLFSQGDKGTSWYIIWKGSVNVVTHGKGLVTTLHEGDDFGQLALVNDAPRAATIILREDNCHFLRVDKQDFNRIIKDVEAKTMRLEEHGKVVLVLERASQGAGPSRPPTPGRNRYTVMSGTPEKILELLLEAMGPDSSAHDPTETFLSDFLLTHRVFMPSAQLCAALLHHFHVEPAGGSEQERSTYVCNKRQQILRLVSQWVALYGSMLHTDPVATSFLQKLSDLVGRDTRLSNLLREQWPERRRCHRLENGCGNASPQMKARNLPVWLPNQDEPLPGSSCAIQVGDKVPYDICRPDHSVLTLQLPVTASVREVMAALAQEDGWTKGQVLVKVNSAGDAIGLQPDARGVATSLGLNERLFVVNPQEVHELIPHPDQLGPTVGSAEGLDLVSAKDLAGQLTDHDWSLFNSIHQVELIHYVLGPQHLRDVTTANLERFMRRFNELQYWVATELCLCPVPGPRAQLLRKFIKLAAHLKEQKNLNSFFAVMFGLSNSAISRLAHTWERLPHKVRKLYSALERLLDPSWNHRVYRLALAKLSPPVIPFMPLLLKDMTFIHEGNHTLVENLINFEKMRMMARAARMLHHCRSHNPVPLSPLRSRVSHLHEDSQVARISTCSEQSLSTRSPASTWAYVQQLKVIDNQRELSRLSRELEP
# Nicotinamide N-methyltransferase (Homo sapiens), sequence (P40261 whole entry, looked up): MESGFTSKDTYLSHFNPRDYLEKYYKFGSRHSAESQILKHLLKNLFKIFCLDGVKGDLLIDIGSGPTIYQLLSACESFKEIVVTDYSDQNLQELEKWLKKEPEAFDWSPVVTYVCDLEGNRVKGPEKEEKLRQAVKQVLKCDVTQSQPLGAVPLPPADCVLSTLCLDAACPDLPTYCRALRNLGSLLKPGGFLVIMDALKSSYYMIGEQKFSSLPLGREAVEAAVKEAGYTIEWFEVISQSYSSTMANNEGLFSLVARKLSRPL
structure (smiles),measurement,setting,value
Cc1cccc(N(C)C(=S)Oc2ccc3ccccc3c2)c1,Potency,[1],inactive
same,Potency,[2],inactive and 14.8 µM (active)
same,outcome,[3],inactive
same,outcome,[4],inactive
same,outcome,[5],inactive
same,outcome,[6],inactive
CC(C)C[C@H](NC(=O)[C@H](CCc1ccccc1)NC(=O)CN1CCOCC1)C(=O)N[C@@H](Cc1ccccc1)C(=O)N[C@@H](CC(C)C)C(=O)[C@@]1(C)CO1,Potency,[1],7.5 nM (active) and 10.5 nM (active)
same,Potency,[2],6 nM (active) and 5.3 nM (active)
Nc1nc(=S)c2[nH]cnc2[nH]1,Potency,[1],750 nM (active) and 833 nM (active)
same,Potency,[2],1.06 µM (active) and 742 nM (active)
CCOCC(O)COc1ccc(NC(=O)CC[S+](C)C)cc1 (stereo not drawn),Potency,[1],inactive
same,Potency,[2],inactive
Cn1nnc2c(C(N)=O)ncn2c1=O,Potency,[1],inactive
same,Potency,[2],inactive
CNS(=O)(=O)Cc1ccc2[nH]cc(CCN(C)C)c2c1,Potency,[1],inactive
same,Potency,[2],inactive
CC(C)C1CCC(C(=O)N[C@H](Cc2ccccc2)C(=O)O)CC1 (stereo partly drawn),Potency,[1],inactive
same,Potency,[2],inactive
O=c1oc2c(O)c(O)cc3c(=O)oc4c(O)c(O)cc1c4c23,Potency,[2],inactive
CCC(=O)O[C@]1(C(=O)SCF)[C@H](C)C[C@H]2[C@@H]3C[C@H](F)C4=CC(=O)C=C[C@]4(C)[C@@]3(F)[C@@H](O)C[C@@]21C,Potency,[2],inactive
Cc1onc(-c2ccccc2Cl)c1C(=O)N[C@@H]1C(=O)N2[C@@H]1SC(C)(C)[C@@H]2C(=O)O,Potency,[1],inactive
same,Potency,[2],inactive
CCn1cc(C(=O)O)c(=O)c2cc(F)c(N3CCNCC3)nc21,Potency,[1],inactive
same,Potency,[2],inactive
COCCCOc1cc(C[C@@H](C[C@H](N)[C@@H](O)C[C@H](C(=O)NCC(C)(C)C(N)=O)C(C)C)C(C)C)ccc1OC,Potency,[2],inactive
COc1cc2ncnc(Nc3cccc(Cl)c3)c2cc1OC,Potency,[1],11.5 µM (active)
same,Potency,[2],12.9 µM (active)
same,activity,[7],-45.8%
same,Potency,[8],30.4 µM (active)
same,activity,[9],-29.1%
same,activity,[10],-45.8%
O=C(O)CSCC(=O)NC1CCSC1=O (stereo not drawn),Potency,[1],inactive
same,Potency,[2],inactive
CCCc1nc(C)c2c(=O)[nH]c(-c3cc(S(=O)(=O)N4CCN(CC)CC4)ccc3OCC)nn12,Potency,[1],inactive
same,Potency,[2],inactive
Nc1nc(N)nc(-c2cc(Cl)ccc2Cl)n1,Potency,[1],inactive
same,Potency,[2],inactive
CN(C)CCc1c[nH]c2ccc(CS(=O)(=O)N3CCCC3)cc12,Potency,[1],inactive
same,Potency,[2],inactive
CNC1CCCN(c2c(F)cc3c(=O)c(C(=O)O)cn(C4CC4)c3c2OC)C1 (stereo not drawn),Potency,[1],inactive
same,Potency,[2],inactive
NC1(c2ccc(-c3nc4ccn5c(=O)[nH]nc5c4cc3-c3ccccc3)cc2)CCC1,Potency,[1],21.1 nM (active) and 64.9 nM (active) and 166 nM (active)
same,Potency,[2],21.1 nM (active) and 81.7 nM (active) and 332 nM (active)
same,activity,[7],-9.12%
same,"activity change, negative = inhibition",[8],-8.7%
same,activity,[9],-25.8%
same,activity,[10],-8.08%
CNS(=O)(=O)CCc1ccc2[nH]cc(C3CCN(C)CC3)c2c1,Potency,[1],inactive
same,Potency,[2],inactive
same,activity,[7],-4.91%
same,"activity change, negative = inhibition",[8],2.91%
same,activity,[9],-12.2%
same,activity,[10],-2.32%
Cc1ccc(S(=O)(=O)N[C@@H](Cc2ccccc2)C(=O)CCl)cc1,Potency,[1],13.2 µM (active)
same,Potency,[2],11.8 µM (active)
CCCOc1ccc(C(=O)OCCN(CC)CC)cc1N,Potency,[1],inactive
same,Potency,[2],inactive
CN(C)CCc1c[nH]c2ccc(C[C@H]3COC(=O)N3)cc12,Potency,[1],inactive
same,Potency,[2],inactive
same,outcome,[3],inactive
same,outcome,[4],inactive
same,outcome,[5],inactive
same,outcome,[6],inactive
O[C@@H](CNC[C@H](O)[C@H]1CCc2cc(F)ccc2O1)[C@@H]1CCc2cc(F)ccc2O1,Potency,[1],11.9 µM (active)
same,Potency,[2],11.9 µM (active)
CC(C)OC(=O)C(C(=O)OC(C)C)=C1SC=CS1,Potency,[1],inactive
same,Potency,[2],inactive
CCN(C)C(=O)Oc1cccc([C@H](C)N(C)C)c1,Potency,[1],inactive
same,Potency,[2],inactive
CC(N)C12CC3CC(CC(C3)C1)C2 (stereo not drawn),Potency,[1],inactive
same,Potency,[2],inactive
O=C(O)c1ccc(-n2nc(-c3ccccc3O)nc2-c2ccccc2O)cc1,Potency,[1],6.68 µM (active) and 4.17 µM (active)
same,Potency,[2],5.31 µM (active) and 4.17 µM (active)
